Data on 22 compounds can be found in PubChem BioAssay (NCATS).

Molecules are shown by their SMILES. Values without a mark were called inactive. Inconclusive results are not listed. Activity calls are given as the source filed them. Calls come from the whole dose curve; as a rule, active = well fitted curve in the direction sought with a large enough effect; inconclusive = small, poorly fitted or top-dose-only effect, or another doubt; inactive = no such curve, though single readings can be large; an effect the other way counts as inactive or inconclusive. *1 amine or outer side, *2 acyl side, *3 side chain or, on linkers, in order; H or OH if unused. Where a SMILES comes first, the peptide text is derived from it. Bridges are numbered along the chain shown (N, C = ends). X6 = O=C(CCC[*:2])[*:1]

Test [1] is described as follows: Primary fluorescence-based thiol-reactive (MSTI) qHTS assay for identification of artifact compounds. (AID 1845221).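 For activity change, negative = thiol reactive: thiol-reactive compounds lower the probe fluorescence signal.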 Note: nearly all actives have a fitted effect of over 65% in size. Note: potency is the fitted concentration of half-maximal effect. The conditions noted are these: MSTI thiol-reactivity probe, 1 h; series mostly up to 53.8 µM. Put shortly: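 In PBS pH 7.4 with 2% DMSO, each compound met 4 uM MSTI for one hour at ambient temperature, shielded from light, before fluorescence detection.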
(In qHTS, concentration-response curves come from the screen itself.)

In test [2] the test system is Nanoluciferase (engineered Oplophorus gracilirostris luciferase). As to the kind of experiment: Primary Nanoluciferase (NLuc) qHTS assay for identification of artifact compounds. (AID 1845222).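 Note: 0% = DMSO and -100% = no enzyme.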 As to conditions: NLuc-conditioned medium, Nano-Glo luminescence, 5 min; series mostly up to 54.1 µM. Put shortly: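 Compounds are pinned into diluted (1:55) conditioned medium of NLuc-expressing S16 cells and held 15 min at room temperature protected from light. Nano-Glo substrate follows, and luminescence is read 5 min later.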

The nature of test [3]: Primary redox qHTS assay for identification of artifact compounds. (AID 1845223).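 Note: 0% = DMSO and 100% = reference compound.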 As to conditions: Amplex Red/HRP redox cycling with DTT, fluorescence; series mostly up to 53.8 µM. In a few lines:
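Redox-cycling detection via DTT (250 uM final) oxidation coupled to Amplex Red (25 uM)/HRP (250 mU/mL) in HBSS. 15 min preincubation plus 30 min after DTT, room temperature. Ex/Em 525/598 nm; 4-parameter Hill fit against DMSO and 10 uM DA3003.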

As for `CC1=C(C)C(=O)OC(C(C)(O)C2CCC3C4CC=C5CC(OC6OC(COC7OC(CO)C(O)C(O)C7O)C(O)C(O)C6O)CC(O)C5(C)C4CCC32C)C1` (stereo not drawn), the Potency entry in test [1] and in test [2] was “inactive” throughout. Turning to `CCC(C)(O)C(O)C(=O)OCc1ccc(O[C@@H]2O[C@H](CO)[C@@H](O)[C@H](O)[C@H]2O)cc1` (stereo partly drawn), the Potency entry in test [1] and in test [2] was “inactive” each time. As to `OC[C@H]1O[C@@H](Oc2ccc(O)c3cccc(O)c23)[C@H](O)[C@@H](O)[C@@H]1O`, in test [1], the Potency is 927 nM (active). With `COc1cc(C/C(=C/NC(C)=O)N(CC(=O)Cc2ccccc2)C(C)=O)cc2c1OCO2`, the Potency entry in test [1] and in test [2] was “inactive” each time. With `O=C(O)c1cc(O)c2cccc(O)c2c1O[C@@H]1O[C@H](CO)[C@@H](O)[C@H](O)[C@H]1O`, in test [1], the Potency is 2070 nM (active). For `CC(=O)OC[C@@]12[C@H](O)C[C@]3(C)C(=CCC4[C@@]5(C)CC[C@H](O[C@@H]6O[C@H](C(=O)O)[C@@H](O[C@@H]7O[C@H](CO)[C@@H](O)[C@H](O)[C@H]7O)[C@H](O)[C@H]6O[C@@H]6O[C@H](CO)[C@@H](O)[C@H](O)[C@H]6O)[C@](C)(CO)C5CC[C@]43C)[C@@H]1CC(C)(C)[C@@H](OC(C)=O)[C@@H]2O` (stereo partly drawn), the activity change, negative = thiol reactive in test [1] was 182% [at 11.5 µM]. The activity, negative = inhibition in test [2] is 3.06% [at 11.6 µM].

Regarding `O=C(NC[C@H](O)CN1CCc2ccccc2C1)c1cc(NC2COC2)ncn1`, the Potency entry in test [1] and in test [2] was “inactive” throughout. As to `CC[C@H](C)[C@@H]1NC(=O)[C@H](Cc2ccc(OC)cc2)NC(=O)CCCSC[C@@H](C(=O)N2CCC[C@H]2C(=O)N[C@@H](CC(C)C)C(=O)NCC(N)=O)NC(=O)[C@H](CC(N)=O)NC(=O)[C@H](CCC(N)=O)NC1=O` (Y(Me)IQNCPLG-NH2; linker N-5 via X6), the Potency result in test [1] and in test [2] was “inactive” in each case.

Regarding `COCCN(C)Cc1ccc2nc3sc(C(=O)N(C)C4CCCCC4)cn3c2c1`, the Potency entry in test [1] and in test [2] was “inactive” each time. As for `C/C(=C/CCC(CO)C1CCC2(C)C3CCC4C(C)(C)C(OC5OC(CO)C(O)C(O)C5O)CC(O)C45CC35CCC12C)COC1OC(CO)C(O)C(O)C1O` (stereo not drawn), the Potency result in test [1] and in test [2] was “inactive” throughout. For the compound `CC1CC(O)C2(C)C(C(=O)O)=CCCC2C1(C)CCc1ccoc1` (stereo not drawn), in test [1], the Potency entry is “inactive”.

With `N#CC1C(=O)Nc2scc(-c3ccc(-c4ccccc4O)cc3)c2C1=O` (stereo not drawn), in test [1], the Potency result is “inactive”.

Regarding `CC1=C(CC(=O)O)c2cc(F)ccc2C1=Cc1ccc(S(C)(=O)=O)cc1`, the Potency result in test [1] and in test [2] was “inactive” in each case. Consider `CC1(C)C[C@H]2C3=CCC4[C@@]5(C)CC[C@H](O[C@H]6O[C@H](C(=O)O)[C@@H](O)[C@H](O)[C@H]6O[C@H]6O[C@H](CO)[C@@H](O)[C@H](O)[C@H]6O[C@@H]6O[C@H](CO)[C@@H](O)[C@H](O)[C@H]6O)[C@](C)(CO)C5CC[C@@]4(C)[C@]3(C)CC[C@@]2(C)[C@H](O[C@@H]2OC[C@H](O)[C@H](OC3O[C@H](CO)[C@@H](O)[C@H](O)[C@H]3O)[C@H]2O)[C@@H]1O` (stereo partly drawn), for which the activity change, negative = thiol reactive in test [1] was 48.1% [at 11.5 µM]. In test [2], the activity, negative = inhibition was 4.18% [at 11.6 µM].

Consider `CC(=O)O[C@@]1(C)C[C@@H](O)[C@]2(O)C=CO[C@@H](O[C@@H]3O[C@H](CO)[C@@H](O)[C@H](O)[C@H]3O)[C@@H]21`, for which the Potency result in test [1] and in test [2] was “inactive” each time. For the compound `CO/N=C(/C(=O)N[C@@H]1C(=O)N2C(C(=O)O)=C(CSC(=O)c3ccco3)CS[C@H]12)c1csc(N)n1`, the Potency result in test [1] and in test [2] was “inactive” each time. Turning to `C=C1CC[C@H]2[C@@](C)(CCC[C@@]2(C)C(=O)O)[C@@H]1CCC(C)CCO` (stereo partly drawn), the Potency entry in test [1], in test [2] and in test [3] was “inactive” throughout. `Cc1nn(C)c(COc2ccc(N3CCN(S(=O)(=O)N(C)C)CC3)cc2)c1-c1cccc2c(CCCOc3cccc4ccccc34)c(C(=O)O)n(CCN3CCOCC3)c12`: the Potency result in test [1], in test [2] and in test [3] was “inactive” throughout.

Take `CCCn1cnc2c(NCc3ccccc3)nc(N[C@H](CC)CO)nc21`: the Potency result in test [1] and in test [2] was “inactive” each time. As to `C=CC(C)(C)O[C@@H]1O[C@H](CO[C@@H]2OC[C@](O)(CO)[C@H]2O)[C@@H](O)[C@H](O)[C@H]1O`, the Potency entry in test [1], in test [2] and in test [3] was “inactive” each time. Turning to `NCCCC[C@H](NC(=O)[C@@H]1Cc2ccccc2CN1C(=O)CCC(=O)c1ccccc1)C(=O)NCC(c1ccccc1)c1ccccc1`, the Potency result in test [1] and in test [2] was “inactive” throughout. For the compound `C[C@@H]1O[C@@H](O[C@H]2[C@H](O)[C@@H](O)[C@H](OC[C@H]3O[C@@H](OC(=O)[C@]45CCC(C)(C)C[C@H]4C4=CCC6[C@@]7(C)C[C@H](O)[C@H](O[C@@H]8O[C@H](CO)[C@@H](O)[C@H](O)[C@H]8O)[C@@](C)(C(=O)O)C7CC[C@@]6(C)[C@]4(C)CC5)[C@H](O[C@@H]4O[C@H](CO)[C@@H](O)[C@H](O)[C@H]4O)[C@@H](O)[C@@H]3O)O[C@@H]2CO)[C@H](O)[C@H](O)[C@H]1O` (stereo partly drawn), the activity change, negative = thiol reactive in test [1] is 1.9% [at 11.5 µM]. Also, the activity, negative = inhibition in test [2] was 4.14% [at 11.6 µM].
